Over roughly 33,000 sequences, “E-score (-0.5 to 0.5)” has its median near -0.041; the highest 2% begin near 0.37. The list comes from a sample in which the highest values are over-represented; it also holds similar and randomly drawn sequences.
Molecular target: T1, Ecm22 (UniProt Q05958)
T1 sequence: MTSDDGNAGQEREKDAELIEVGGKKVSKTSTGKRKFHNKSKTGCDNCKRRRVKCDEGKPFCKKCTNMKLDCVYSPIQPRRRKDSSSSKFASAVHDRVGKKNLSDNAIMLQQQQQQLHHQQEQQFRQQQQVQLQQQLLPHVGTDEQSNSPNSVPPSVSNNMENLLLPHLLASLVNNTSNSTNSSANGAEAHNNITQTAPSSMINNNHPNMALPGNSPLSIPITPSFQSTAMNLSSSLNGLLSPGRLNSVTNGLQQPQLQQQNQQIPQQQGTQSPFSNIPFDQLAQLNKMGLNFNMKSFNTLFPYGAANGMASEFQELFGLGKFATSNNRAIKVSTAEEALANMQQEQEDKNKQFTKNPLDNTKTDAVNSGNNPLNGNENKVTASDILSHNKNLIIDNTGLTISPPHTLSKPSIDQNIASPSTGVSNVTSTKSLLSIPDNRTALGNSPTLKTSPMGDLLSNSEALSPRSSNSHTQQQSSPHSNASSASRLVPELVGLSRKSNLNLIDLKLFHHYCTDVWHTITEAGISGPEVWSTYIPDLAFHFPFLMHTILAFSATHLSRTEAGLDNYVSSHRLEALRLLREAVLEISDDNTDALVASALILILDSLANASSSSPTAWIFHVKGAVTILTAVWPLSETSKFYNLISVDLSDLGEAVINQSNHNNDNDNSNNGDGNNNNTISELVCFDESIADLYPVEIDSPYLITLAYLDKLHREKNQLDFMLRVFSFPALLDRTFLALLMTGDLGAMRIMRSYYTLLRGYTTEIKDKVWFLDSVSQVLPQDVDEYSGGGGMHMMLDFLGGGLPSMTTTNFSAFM
Test: PBM E-score (8-mer binding enrichment) (E-score (-0.5 to 0.5)); higher = stronger / more preferred TF binding
Conditions: protein concentration: 200 nM; construct: GST-full length
Method: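 Universal 'all 10-mer' protein binding microarrays (Agilent AMADID 015681) probed with GST-tagged S. cerevisiae TFs (full-length or DBD) made by in vitro transcription/translation (PURExpress), about 100-200 nM. Bound TF was detected with fluorescent anti-GST. Each ungapped 8-mer (which stands for itself and its reverse complement) is scored by the PBM enrichment score (E-score), a modified Wilcoxon-Mann-Whitney statistic from -0.5 to +0.5, computed with the Universal PBM Analysis Suite. Scale: above 0.35 generally sequence-specific binding.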

Sequence | PBM E-score
CCACCGTA | 0.34
CCGCAACC | -0.176
AAGCCCAG | -0.109
CTGACCCA | -0.312
CTCCCTCA | -0.162
CGGACCCG | 0.21
CTTTCGTC | 0.0061
CAAGTGCG | -0.0245
AGACGATA | 0.143
TAGGGATA | -0.165
GAACCGGC | -0.0167
AGTTTGCC | -0.117
GTCCGTGA | 0.0485
GGCAACGA | 0.417
ATCGTAGC | 0.385
GCCGTTCC | 0.444
ATAGGAAA | -0.0768
ACGATCTA | 0.22
GATACGCC | 0.162
AGTATAAA | 0.241
CTCGTAGC | 0.449
ATGGAACC | -0.0738
AAGTGGCC | -0.248
CCCCTAGC | -0.254
ACACGACT | 0.117

Sequence | PBM E-score
GGAAACAC | 0.0703
GAACGGAC | 0.279
CTCGCATA | 0.376
TGTCGTAA | 0.428
ATGTATAA | 0.0604
CCACGATC | 0.0737
GCCTGGCA | -0.318
TCATCGGA | -0.0141
TGGGTAAA | 0.0399
CATCGTAC | 0.458
ACGAGGCT | 0.382
ACGCTCAA | 0.0449
TTCGAGAA | 0.149
GCGAAGTA | 0.112
AGAGAGAT | -0.163
CTCGCTTA | 0.41
AGTATGAA | 0.0349
CGTTCATA | 0.386
AGAAACGG | 0.272
CTATACGC | 0.403
ACGAGCCC | 0.365
CGTACTAC | 0.382
CGGGAACA | 0.165
GGCGGCGA | -0.157
ACGGGGAC | 0.0581

Sequence | PBM E-score
CGTTTCGA | 0.202
CTCCGCGC | -0.0267
GCACGAAA | 0.103
CCGGTAAG | 0.0008
CCGACGGC | 0.129
TGAGTAAA | -0.13
AGTACTTA | 0.0475
AGCGCCGC | -0.188
CATTTACC | -0.0682
CCACTTCC | 0.0365
AGTTACGA | 0.393
ATATCGTA | 0.413
AGGTCTAT | 0.0387
AGGAACGG | 0.459
TGAGGTAA | -0.264
CGACGGGA | 0.227
CGAACCCA | 0.167
CCGAGGCC | 0.117
AGTCCGAA | 0.0505
GTATAAAC | 0.403
ATACGAGA | 0.484
CAAATGCC | -0.27
TAACCGTA | 0.375
ACGAGCCT | 0.407
GTGTACTA | 0.207

Sequence | PBM E-score
GTCGCATA | 0.369
ATTCGTGC | -0.00078
GCGAGCAA | 0.198
ACTGTACG | 0.42
CATATAAG | 0.0284
ACGAACAA | 0.38
ATAGCTCC | -0.169
ATGGACAT | -0.107
CAAGATCG | 0.122
AGGACGGG | -0.147
ATGTACGG | 0.365
ATCGCATA | 0.289
AGCCTTAA | -0.0857
CGTTTAAA | 0.453
GCATCGGA | 0.126
ACCCGTAG | -0.142
CTACGATC | 0.325
CCCTGACC | -0.0114
CGTACTAA | 0.341
ACCTAAAT | 0.112
CCGGAACA | -0.0629
ACGGGAGA | 0.0694
ACGACCCT | 0.331
ACGAGGAC | 0.42
CGTTGGAG | -0.14

Sequence | PBM E-score
AGTGTACG | 0.389
CATTCGTA | 0.407
GACTCGTA | 0.455
AACGACTA | 0.372
GCGTCGTA | 0.471
CACGAACG | 0.312
AGCCATTA | 0.18
CCTCGTGC | 0.0902
GAGAACAA | 0.124
ACCGTCGC | 0.278
CCTCGGAC | 0.246
CCCCTCGG | 0.266
AGTTAAGC | 0.0271
GTTAAACA | 0.00429
GACGACTC | -0.0985
AGAGGGAT | -0.0615
ACAGAAGT | -0.182
ATACGGTC | 0.383
AGGATCCT | 0.134
GCTGCCTA | -0.101
CAAACGAC | 0.442
GAGTATAC | 0.286
CGAGTATC | 0.246
ATCATCTC | 0.0439
AACAGGTA | -0.0274

Sequence | PBM E-score
ACGTTCCA | 0.214
CAAAAGTA | -0.0653
GAACGACA | 0.456
CCCGGGAA | -0.0348
AGACGAAG | 0.0703
AAAATCAC | -0.0192
ATATCGTG | 0.147
GGCGTTTA | 0.166
TCGCTAAA | 0.34
CTTGTGTC | -0.0755
ACGCCACC | -0.0558
ACGTATTC | 0.144
CCGGACCA | 0.0404
GCTTACAA | -0.144
CTCGTTGC | 0.445
CGTTAAGC | 0.4
TCACGTAA | 0.00322
CCTACGAG | 0.339
CCTTCGTC | 0.0674
CATTACGA | 0.289
CAGGGGAA | -0.0465
TCGTACCA | 0.488
AGTAGCGA | 0.153
CAGCTAGA | -0.0476
CTCAGTTA | -0.187

Sequence | PBM E-score
GCTGTCTA | -0.0813
AGGAGCTA | -0.138
CACGACAC | 0.147
ACTGGCCA | -0.206
ACTCAGTC | -0.147
AGTTTACC | -0.0268
AGCCTTAC | -0.108
AAGTACGA | 0.448
CTTTACGC | 0.211
ACTTTAGG | -0.0481
AGAAGCCA | -0.0549
ATCTCGGC | 0.0673
TAGTACCA | -0.124
GCGTACGC | 0.178
CCGGGTAC | 0.291
ATTAACGC | 0.122
CGCTTGGC | 0.0372
AGACGGTA | -0.121
TAGCTGAA | 0.0371
GGGGACTA | -0.242
CCCCAGCA | -0.237
AGGCAACT | -0.02
TCGAGGAA | 0.101
AGGCCGTA | 0.384
CTTTTTCC | -0.068

Sequence | PBM E-score
CGTTCCCA | 0.443
GAACGATA | 0.416
ATAGTGAT | 0.176
CGTAGTAG | 0.109
AACGACTT | 0.336
AAAAACGA | 0.323
AGGAAATG | -0.11
CCGAGGCG | 0.0444
AGACGACG | 0.23
ATGAAGGC | -0.102
CAGCCGGC | 0.0272
AGGGCTAC | -0.117
GTGAACTA | 0.0738
CATATACC | -0.0901
ACTTCACC | 0.0335
AGCAAGTG | -0.181
AGGATTAC | -0.0965
AGTACAGA | 0.0225
AGCGACTA | 0.161
ACGTACAA | 0.298
CACGACGC | 0.119
GAGAGGGA | -0.212
AGAAATAA | -0.0747
AACGAAGA | 0.421
CCTAAACC | -0.00691

Sequence | PBM E-score
ACTTCACG | -0.0496
CGCTAAGA | 0.149
ACCCTCGC | 0.194
GTTGAAAC | 0.0017
ACGCTACG | 0.382
CTCTACGC | 0.00503
AACGTCGG | 0.17
CACTCTCG | 0.174
AGTTTAAA | 0.0639
CAACGATA | 0.263
AAGACCTC | -0.2
TAGTCAGA | -0.276
ACGAGAGA | 0.353
TCACTCGA | 0.163
ACGACCAG | 0.319
ACCGATAT | 0.138
AACGATGA | 0.386
CGTTCATC | 0.354
TCCGTAGA | -0.0285
TGCTAACA | -0.0691

Source: the supplement of paper PMC3334620
